A number with no mark means an inactive call.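 The calls were made as follows: active = AUC reduced over 20% with Padj below 0.05 in at least 2 of 3 replicates; inactive = otherwise.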
Experiments:
Test in all cases: growth AUC relative to DMSO control (median of replicates) (fraction); higher = more growth (less inhibition), active = hit call of the paper
Conditions in all cases: 20 µM; 24 h
[1] = tested on: Akkermansia muciniphila
How it was run: (§1)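 Each value is the median of three biological replicates, grown on separate days, of a gut bacterial monoculture incubated anaerobically at 37 °C in mGAM with 20 µM compound (1% DMSO). Cultures started at OD600 0.05 and were read at OD600 hourly for 24 h, with the minimum OD set to 0. Area under the growth curve was normalised to the plate median of solvent-only wells, or to row and column medians on the industrial chemical plate.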

[2] = tested on: Bacteroides caccae
How it was run: as §1

[3] = tested on: Bacteroides clarus
How it was run: as §1

[4] = tested on: Bacteroides dorei
How it was run: as §1

[5] = tested on: Bacteroides stercoris
How it was run: as §1

[6] = tested on: Bacteroides thetaiotaomicron
How it was run: as §1

[7] = tested on: Bacteroides uniformis
How it was run: as §1

[8] = tested on: Bifidobacterium longum subsp. longum
How it was run: as §1

[9] = tested on: Clostridium difficile
How it was run: as §1

[10] = tested on: Collinsella aerofaciens
How it was run: as §1

[11] = tested on: Coprococcus comes
How it was run: as §1

[12] = tested on: Escherichia coli ED1a
How it was run: as §1

[13] = tested on: Escherichia coli IAI1
How it was run: as §1

[14] = tested on: Eubacterium rectale
How it was run: as §1

[15] = tested on: Fusobacterium nucleatum subsp. animalis
How it was run: as §1

[16] = tested on: Lactobacillus gasseri
How it was run: as §1

[17] = tested on: Lactobacillus paracasei
How it was run: as §1

[18] = tested on: Odoribacter splanchnicus
How it was run: as §1

[19] = tested on: Parabacteroides distasonis
How it was run: as §1

[20] = tested on: Parabacteroides merdae
How it was run: as §1

SMILES	growth AUC [1]	growth AUC [2]	growth AUC [3]	growth AUC [4]	growth AUC [5]	growth AUC [6]	growth AUC [7]	growth AUC [8]	growth AUC [9]	growth AUC [10]	growth AUC [11]	growth AUC [12]	growth AUC [13]	growth AUC [14]	growth AUC [15]	growth AUC [16]	growth AUC [17]	growth AUC [18]	growth AUC [19]	growth AUC [20]
N#CC(=NOCC1OCCO1)c1ccccc1	1.03	0.834	0.992	0.963	1.06	0.981	0.96	1.06	1.02	0.936	1.01	0.971	0.982	1.06	0.99	0.962	1.01	1.11	0.981	0.931
CCNC(=O)[C@@H](C)OC(=O)Nc1ccccc1	0.912	0.991	1.02	0.992	1.06	1.01	0.969	0.976	1.03	1.1	1.04	1.01	1.01	1.01	1.05	1.18	0.941	0.955	1.08	1.04
O=[N+]([O-])c1ccc(Oc2c(Cl)cc(Cl)cc2Cl)cc1	0.832	1.02	0.907	1.01	1.07	0.971	0.914	0.985	1.02	0.935	0.95	1.01	1.03	1.02	1.05	0.874	1.05	1.03	0.623 (active)	0.899
O=C(O)C1(C(=O)Nc2ccc(Cl)cc2Cl)CC1	1.06	1.06	0.956	1.05	1.1	1.03	1.04	0.998	1.01	1.01	1.01	1.02	1.02	0.98	1.03	0.955	0.999	0.994	0.909	1.01
CC1=C(C(=O)Nc2ccccc2)CCCO1	0.955	0.992	1.01	1.01	0.951	0.99	1.06	1.15	1.01	1.01	1.01	0.992	0.981	0.974	0.969	0.952	1.03	1.05	0.974	1.01
CC(C)CCCCCCc1ccc(O)cc1	0.981	1.03	1.03	1.01	0.923	0.992	0.965	1.03	1.07	0.979	1.01	1.02	1.01	0.879	1.16	0.948	1.03	1.05	1.02	0.968
O=C1NCC[n+]2ccccc21.[Br-]	1.13	0.985	1.01	0.761	0.984	0.972	1.02	0.972	1.01	0.97	1.02	0.966	0.978	1.07	0.908	0.882	0.961	0.968	0.923	0.972
CCc1cccc(CC)c1N(COC)C(=O)CS(=O)(=O)[O-].[Na+]	1.02	0.953	1.01	0.989	1.07	0.876	0.996	1.04	1.07	0.966	0.971	0.979	0.987	1.02	1.07	1.05	1.02	1.01	1	1.01
CCN(CC)C(=O)SCc1ccccc1Cl	0.931	1.02	0.985	1	1.01	0.983	0.957	0.965	0.996	1.01	1.01	1.04	1	0.939	0.964	1.1	0.994	1.12	0.92	0.95
CC(C)Nc1nc(N)nc(Cl)n1	0.991	1.03	1.03	1.01	1.07	1.04	1.01	1	1.03	1.02	1.01	1.01	1.05	1.01	1.05	0.98	0.96	1.06	1.06	1.04
O=C(Nc1ccc(F)cc1-c1ccc(Cl)c(Cl)c1)c1cn[nH]c1C(F)F	1.02	0.865	0.724 (active)	0.968	0.349 (active)	0.635 (active)	0.689 (active)	0.952	0.971	1.01	0.916	0.974	0.945	0.82	0.983	0.814	0.953	0.553 (active)	0.373 (active)	0.779 (active)
CCOc1ccc2c(c1)C(C)=CC(C)(C)N2	0.9	1.04	1	1	1.01	0.995	1.01	1.03	1.02	1.02	1.03	1.03	0.986	1.06	1.03	0.992	1.02	1.07	0.97	1.01
CCN(Cc1c(F)cccc1Cl)c1c([N+](=O)[O-])cc(C(F)(F)F)cc1[N+](=O)[O-]	0.852	0.822	0.831	1.02	0.27 (active)	0.934	1.03	0.909	0.99	0.829	0.784	0.982	0.986	0.896	0.937	0.896	1.03	1.03	0.934	0.903
COC(=O)C(C)Oc1ccc(Oc2ccc(C(F)(F)F)cn2)cc1 (stereo not given)	1.14	0.979	0.992	0.948	1.23	0.965	0.968	1.02	1.01	0.979	0.977	1.02	1.02	1.06	1.12	0.958	0.98	1.02	0.821	0.963
CCC/C(=N\OCC(C)Oc1ccc(Cl)cc1)C1=C(O)CC(C2CCCSC2)CC1=O (stereo not given)	0.924	0.949	0.958	1	0.843	0.901	0.939	0.91	1.02	0.973	0.979	0.98	0.987	0.906	0.913	1.02	0.706	1.07	0.885	0.938
CCOC(=O)NCCOc1ccc(Oc2ccccc2)cc1	0.87	0.934	0.928	0.854	0.968	0.891	0.958	0.914	0.98	0.984	0.954	1	0.976	0.956	0.943	1.03	0.949	0.931	0.932	0.974

— the supplement of paper PMC12669032
